From PubChem BioAssay AID504843 (Broad Institute, 2011)
Screen size: about 1,200 compounds; about 360 (30%) were called active. Not all results are given here. Results with a measured potency or affinity are listed apart. Values without a mark were called inactive. The rule behind the calls is not given here.

Experiment: bacterial growth inhibition, dose response, counter-screen, BacTiter-Glo luminescence, cherry-picked samples (AID 504843);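 note: 0% = median of sample compound wells and -100% = antibiotic control wells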
Conditions: BacTiter-Glo ATP luminescence; series mostly up to 15 µM; activity change, negative = inhibition: at the top concentration

Row | SMILES | activity change, negative = inhibition [%]
1 | NS(=O)(=O)c1ccc(CCNc2nc(C(F)(F)F)nc3ccccc23)cc1 | 12
2 | Cc1ccnc(NC(c2cccnc2)c2ccc3cccnc3c2O)c1 (stereo not drawn) | -11.9
3 | CCCOc1cc(C)c(S(=O)(=O)N2CCN(C)CC2)cc1C | -15.3
4 | O=C1CN(C(=O)COC(=O)c2cc(S(=O)(=O)N3CCOCC3)ccc2Cl)c2ccccc2N1 | 9.82
5 | Cc1ccc(C)c(NC(=S)N(CCc2ccncc2)C(C)C)c1 | 7.28
6 | CC(C)Cc1ccc(CN2CCCC(NC(=O)Cn3cnnn3)C2)cc1 (stereo not drawn) | 7.33
7 | COc1cccc(CN2CC(C(=O)NCCOc3cccnc3)CCC2=O)c1 (stereo not drawn) | -2.68
8 | COCc1cc(CNC(=O)C2CCC(=O)N(Cc3ccccc3OC)C2)[nH]n1 (stereo not drawn) | 11.7
9 | CC(C)C[C@@H](CN1CCC[C@@H]1CN1C(=O)C(=O)NC[C@@H]1Cc1ccccc1)N1C[C@H](Cc2ccc(O)cc2)N(CC2CCCCC2)C(=O)C1=O | -2.65
10 | Cc1cc(Nc2nc3ccccc3nc2Cl)n(-c2ccccc2C)n1 | -19.4
11 | Cc1cc(C)cc(CSc2nnc(C)c(=O)[nH]2)c1 | 12.2
12 | Cc1ccc(C)n1-c1ccc(-c2ccnc(N)n2)cc1 | -7.48
13 | O=C(CCNS(=O)(=O)c1ccccc1C(F)(F)F)NCCCN1CCOCC1 | 10.8
14 | COc1ccc(S(=O)(=O)N(C)c2ccc(C(=O)N3CCOCC3)cc2)cc1 | -3.06
15 | COc1cccc(CNC(=O)CN2C(=O)CCSc3ccc(S(=O)(=O)N4CCCC4)cc32)c1 | 15.1
16 | O=C(N/C(=C/c1cccc([N+](=O)[O-])c1)C(=O)N1CCOCC1)c1ccc(Br)cc1 | -4.16
17 | COC(=O)/C(=C/c1ccco1)NC(=O)c1ccccc1 | 16.3
18 | COc1ccc(-n2c(O)c(/C=N/NS(=O)(=O)c3cccc([N+](=O)[O-])c3)c3ccccc3c2=O)cc1OC | -16.4
19 | Nc1cc(OC(=O)c2ccc(F)cc2)nn1S(=O)(=O)c1ccc(F)cc1 | 8.53
20 | CCc1nc2ccccc2c(C(=O)OC2CCOC2=O)c1C (stereo not drawn) | -24.9
21 | c1ccc(NC(=NCc2ccco2)c2ccccc2)cc1 | -3.37
22 | O=C(O)c1cccc(NC(=O)c2ccccc2)c1 | -1.77
23 | CC(C)c1c(C(=O)N/N=C/C2CC=CCC2)nnn1-c1nonc1N (stereo not drawn) | -11.7
24 | O=C(CN1CCN(c2ccccc2F)CC1)NC(=O)NCc1ccccc1 | -10.5
25 | Cc1nc(N2CCN(S(=O)(=O)c3ccc(Br)cc3)CC2)c2c(C)c(C)sc2n1 | -5.15
26 | O=C(O)c1ccc(CSc2nnc(-c3ccncc3)n2-c2ccc(Cl)cc2)cc1 | -3.41

Row | SMILES | activity change, negative = inhibition [%]
27 | COC(=O)c1sc(NC(=O)CSc2nnnn2-c2ccc(C)cc2C)nc1C | 4.55
28 | CCCc1cc(=O)[nH]c2nnc(SCC(=O)Nc3ccc4c(c3)OCCO4)n12 | 0.067
29 | COc1ccccc1NS(=O)(=O)c1ccc2[nH]c(=S)oc2c1 | 3.6
30 | c1ccc(C2NCCc3ccccc32)cc1 (stereo not drawn) | 5.25
31 | CCOc1ccc2nc(NC(=O)CN3CCC(n4nnc5cc(F)ccc54)CC3)sc2c1 | 12.9
32 | Cc1cc(C)c2oc(=O)cc(CN3CCN(Cc4ccc5c(c4)OCO5)CC3)c2c1 | -5.29
33 | O=C(Nc1ccc(Oc2ccccc2)nc1)C1CCCCN1Cc1ccc(OCCO)cc1 (stereo not drawn) | 14
34 | CCC1CCCCN1Cc1nc2c(c(=O)n(C)c(=O)n2C)n1CCCc1ccccc1 (stereo not drawn) | -9.51
35 | CCCNc1nc2c(c(=O)[nH]c(=O)n2C)n1CCCc1ccccc1 | -5.21
36 | COCCn1c(-c2cccc([N+](=O)[O-])c2)nc2c1c(=O)[nH]c(=O)n2Cc1ccccc1 | -0.242
37 | COCCCNc1nc2c(c(=O)[nH]c(=O)n2C)n1CC(O)COc1cccc(C)c1 (stereo not drawn) | -1.28
38 | CC(C)c1ccc(OCC(=O)NC2=NCCS2)cc1 | -12.5
39 | COc1ccc(-c2noc(CSc3nnc(-c4ccncc4)n3-c3ccc(F)cc3)n2)cc1OC | 8.62
40 | CCCCN1CC(COCc2ccccc2)Oc2cccc(N3CCCC3)c2S1(=O)=O (stereo not drawn) | 8.68
41 | S=C(NCCCn1ccnc1)Nc1cccc(Cl)c1 | 1.23
42 | O=C(CCCCCNC(=O)c1ccccc1)C[N+](=O)[O-] | -0.921
43 | CN1CC(c2ccccc2Cl)C2(COc3ccccc3C2=O)C12C(=O)Nc1ccccc12 (stereo not drawn) | 16
44 | CCC1=C(c2ccc(C)cc2)S(=O)(=O)N=C1N1CCC(C(=O)NCCCN2CCCCC2C)CC1 (stereo not drawn) | -12.5
45 | COc1ccc2[nH]c3c(=O)n(CCN4CCOCC4)cnc3c2c1 | -0.687
46 | O=C1/C(=C/c2cccnc2)Oc2cc(OS(=O)(=O)c3ccccc3)ccc21 | 7
47 | COc1ccc(NS(=O)(=O)c2ccc(NC(=O)Cc3cccs3)cc2)cc1 | 16
48 | CN(C)C(=S)Nc1ccc2ccccc2c1 | -7.34
49 | CCN(CC)C(=O)Cn1cc(C(=O)C(=O)NCCCn2ccnc2)c2ccccc21 | 11.8
50 | O=C(NCC1CCCO1)C(c1cccs1)N(C(=O)c1ccc(CN2CCOCC2)o1)c1ccc(Cl)cc1 (stereo not drawn) | -2.43
51 | O=C1CCCC2=C1C(c1cccs1)CC(=O)N2c1ccc(F)cc1 (stereo not drawn) | 5.06
52 | O=C1CCCC2=C1CC(C(=O)OCc1ccccc1)C(=O)N2Cc1ccccc1 (stereo not drawn) | 10.2

Row | SMILES | activity change, negative = inhibition [%]
53 | Cc1ccc[n+](CC(=O)c2cc3ccccc3oc2=O)c1 | 5.66
54 | O=C1Nc2ccc(S(=O)(=O)NCCCO)c3cccc1c23 | -22.6
55 | Cc1ccc(S(=O)(=O)Nc2c(C)n(C)n(-c3ccccc3)c2=O)cc1C(=O)NCc1ccco1 | 11.8
56 | Cc1ccc(C(=O)CN2/C(=C(\O)c3ccccc3)C(=O)c3ccccc3S2(=O)=O)c(C)c1 | 4.58
57 | CCn1c(C)nc2cc(C(=O)N/N=C/c3ccc(OC)c(O)c3)ccc21 | -1.45
58 | O=C(Cc1ccccc1)Nc1ccc2oc(=O)ccc2c1 | -9.82
59 | COc1cccc(-c2nn(-c3ccccc3)cc2CN(C)C(C)c2ccncn2)c1 (stereo not drawn) | -12.1
60 | O=S(=O)(N1CCCCC1)N1CCN(c2ccccc2F)CC1 | -0.358
61 | CCOC(=O)c1cnn(-c2cc(C)c3ccccc3n2)c1N | 11.3
62 | O=C(CSc1cccc2cccnc12)N/N=C/c1ccncc1 | 17.9
63 | CCn1nc(-c2ccccc2)c2nc3ccccc3nc21 | -1.59
64 | Cc1cc(C(F)F)n2nc(C(=O)Nc3c(F)cc(F)cc3Br)nc2n1 | -2.2
65 | CC(C)N(c1ccccc1)c1ccc(NC(=O)COC(=O)CCN2C(=O)c3cccc([N+](=O)[O-])c3C2=O)cc1 | -7
66 | Cn1c(N)c(C(=O)COC(=O)c2nc(Cl)ccc2Cl)c(=O)n(C)c1=O | 16.6
67 | CN1CCCC(OC(=O)CCCCC(=O)OC2CCCN(C)C2)C1 (stereo not drawn) | -4.57
68 | O=C(CN1CCC(c2nc3ccccc3s2)CC1)NCc1cccs1 | -5.62
69 | O=C(NCc1cccs1)Nc1cccc(Cl)c1 | -21.5
70 | COc1cc(/C=C2\C(=N)N3N=C(S(C)(=O)=O)SC3=NC2=O)ccc1OS(=O)(=O)c1ccc(C)cc1 | -1.12
71 | COc1ccccc1NC(=O)C1=C(C)Nc2ncnn2C1c1ccc(C)o1 (stereo not drawn) | 16.6
72 | Cc1cc(C(=O)CSc2nnc(-c3ccc4c(c3)OCO4)o2)c(C)n1-c1ccc(F)cc1 | 3.73
73 | Cc1cccc2c1cnn2C(=O)CCC(=O)N1CC(C)CC(C)C1 (stereo not drawn) | -0.753
74 | CCC(C)N1CCC2(CC1)N=c1c(c3c4c5c(C)c(O)c3c(O)c1=NC(=O)C(C)=CC=C[C@H](C)[C@H](O)[C@@H](C)[C@@H](O)[C@@H](C)[C@H](OC(C)=O)[C@H](C)[C@@H](OC)C=CO[C@@](C)(O5)C4=O)N2 (stereo partly drawn) | -10.9
75 | O=C(Nc1cccc(NC(=O)c2cccnc2)c1)c1ccccc1 | 4.2
76 | O=C(Nc1ccncc1)c1ccc(Cl)c(Cl)c1 | 17.2
77 | NC(=O)C1CCN(C(=O)c2ccco2)CC1 | 1.49
78 | Cc1ccc2c(C)nc(/N=C(\N)NC(=O)N3c4ccccc4Sc4ccccc43)nc2c1 | 10.8

Row | SMILES | activity change, negative = inhibition [%]
79 | CNC(=O)C(=O)NCCN1CCN(S(=O)(=O)c2ccc3ccccc3c2)CC1 | -7.41
80 | O=C(CCSc1ccccc1)N1CCN(C(=O)c2ccco2)CC1 | -5.32
81 | O=C(CCc1nnc2ccc(NCc3ccco3)nn12)N1CCN(c2ccccc2)CC1 | -4.72
82 | CC(=O)c1ccc(-c2cccc(-c3nc4ccccn4c3NC3CCCCC3)c2)cc1 | -0.443
83 | CCOC(=O)c1sc(NC(=O)CCN2C(=O)c3cccc([N+](=O)[O-])c3C2=O)c(C(=O)OCC)c1C | 14.2
84 | C#CCn1c(O)c(N=NC(=O)C(O)c2ccccc2)c2ccccc21 (stereo not drawn) | -3
85 | COc1ccc(C(=O)Nc2c3c(nn2-c2ccc(Cl)cc2)CS(=O)(=O)C3)cc1 | 8.38
86 | c1ccc(Nc2nc(Nc3ccccc3)nc(N3CCNCC3)n2)cc1 | 0.935
87 | Cc1ccc(Nc2nnns2)cc1C | -4.06
88 | Cc1cc(=O)oc2cc(O)cc(O)c12 | 19.5
89 | O=C(Nc1nnc(S(=O)(=O)N2CCCCCC2)s1)c1ccccc1Br | 17.1
90 | CSc1ccccc1OCc1cc(C(=O)N(C)Cc2c(C)n[nH]c2C)no1 | 5.09
91 | CCc1ccc2c(CSc3nnnn3C)cc(=O)oc2c1 | 7.57
92 | Cc1ncc(CN2CCN(CCC(C)C)C(CCO)C2)s1 (stereo not drawn) | -4.86
93 | CC(=O)C1C(c2ccc(Cl)cc2)NC(=O)NC1(O)C(F)(F)F (stereo not drawn) | -4.75
94 | Cc1cc(=O)[nH]c(Sc2c(-c3ccccc3)c3ccccc3[nH]c2=O)n1 | 16.9
95 | Cc1cc(C)n(CCC(=O)N/N=C/c2c(O)ccc3ccccc23)n1 | 20
96 | COC(=O)[C@H]1[C@H]2C[C@H]3c4[nH]c5ccccc5c4CCN3C[C@@H]2CC[C@@H]1O | -8.06
97 | CCC(=O)NC(c1ccccc1Cl)c1c(O)ccc2ccccc12 (stereo not drawn) | -3.81
98 | Cc1ccsc1C1C(C#N)=C(N)OC2=C1C(=O)CC(C)C2 (stereo not drawn) | -0.951
99 | COc1cccc(C2CC(c3c(-c4ccccc4)c4cc(Cl)ccc4[nH]c3=O)=NN2S(C)(=O)=O)c1OC (stereo not drawn) | 7.14
100 | CCn1c(SCC(=O)Nc2ccc(F)cc2)nnc1-c1cnccn1 | 9.67
101 | CNC1=CC(=O)CC(c2ccccc2)C1 (stereo not drawn) | -15.1
102 | COc1ccc(OCc2nnc3n2N=C(c2ccccc2)C(CC(=O)O)S3)cc1 (stereo not drawn) | 14.5
103 | Cn1cccc1CNCC(O)c1ccccc1 (stereo not drawn) | -0.635
